# Laboratory results: PubChem BioAssay (NCI)
# Compounds without any hit were thinned out: in the full panel of roughly 79,000, 15% have a hit. Values without a mark were called inactive. Calls of active or inactive are those of the source. No stated cut-off is given here; in the data, active means growth inhibition above about 70%; inactive means the rest.
# Experiments:
# [1] = NCI Yeast Anticancer Drug Screen. Data for the sgs1 strain (AID 173);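 further: 0% = growth of vehicle-only control cultures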; conditions: S. cerevisiae sgs1 mutant, stronger effect = higher value
# Outline: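 Strain with an altered DNA repair or cell cycle pathway exposed to compound. Growth then measured. Value = inhibition versus vehicle control.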
# [2] = NCI Yeast Anticancer Drug Screen. Data for the mlh1 rad18 strain (AID 175); conditions: S. cerevisiae mlh1 rad18 strain growth inhibition, stronger effect = higher value
# Outline: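 A repair-deficient yeast strain is exposed to test compound, and growth is scored relative to vehicle-treated controls.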
# [3] = NCI Yeast Anticancer Drug Screen. Data for the rad18 strain (AID 177); conditions: S. cerevisiae rad18 mutant growth inhibition, stronger effect = higher value
# Outline: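 DNA-repair-defective yeast; compound treatment; growth inhibition scored against vehicle.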
# [4] = NCI Yeast Anticancer Drug Screen. Data for the rad52 strain (AID 147);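 further: 0% = growth of vehicle-treated control cultures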; conditions: S. cerevisiae rad52 mutant growth inhibition, stronger effect = higher value
# Outline: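 Growth of repair-deficient yeast cells was compared between compound-treated and vehicle-treated cultures to give percent inhibition.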
# [5] = NCI Yeast Anticancer Drug Screen. Data for the rad50EPP+ strain (AID 151);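 further: 0% = growth of vehicle-treated control cultures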; conditions: S. cerevisiae rad50 mutant strain, stronger effect = higher value
# Outline: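 Measured: growth inhibition of rad50EPP+ yeast. Reference: vehicle-treated controls. Screen uses strains with defined genetic alterations in DNA damage repair or cell cycle control.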
# [6] = NCI Yeast Anticancer Drug Screen. Data for the mgt1 strain (AID 153); conditions: S. cerevisiae mgt1 mutant growth inhibition, stronger effect = higher value
# Outline: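 Compounds were applied to mgt1 mutant yeast, and growth was then compared against vehicle-treated control cultures to give percent inhibition.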
# [7] = NCI Yeast Anticancer Drug Screen. Data for the rad50 strain (AID 155);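 further: 0% = growth of vehicle-only cultures of the same strain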; conditions: S. cerevisiae rad50 strain growth inhibition, stronger effect = higher value
# Outline: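 Vehicle-treated cultures provide the reference for the growth inhibition reported for compound-exposed, repair-deficient yeast.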
# [8] = NCI Yeast Anticancer Drug Screen. Data for the mec2-1 strain (AID 157); conditions: S. cerevisiae mec2-1 strain, stronger effect = higher value
# Outline: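 Compounds were applied to mec2-1 yeast cells. Their growth was then compared with that of vehicle-treated cultures to give growth inhibition.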
# [9] = NCI Yeast Anticancer Drug Screen. Data for the rad14 strain (AID 159);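 further: 0% = growth of vehicle-treated control cultures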; conditions: S. cerevisiae rad14 strain growth inhibition, stronger effect = higher value
# Outline: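 Inhibition of growth is reported for a repair-deficient yeast mutant following compound treatment, calculated relative to cultures that received vehicle.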
# [10] = NCI Yeast Anticancer Drug Screen. Data for the sgs1 mgt1 strain (AID 161);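 further: 0% = growth of cultures given vehicle only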; conditions: S. cerevisiae sgs1 mgt1 strain, stronger effect = higher value
# Outline: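 Growth of a repair-deficient yeast mutant was monitored after compound treatment and expressed as inhibition relative to vehicle-treated cultures.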
# [11] = NCI Yeast Anticancer Drug Screen. Data for the CLN2oe strain (AID 163);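 further: 0% = growth of vehicle-only control cultures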; conditions: S. cerevisiae CLN2oe strain, stronger effect = higher value
# Outline: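 Cells of an engineered yeast line with disturbed cell-cycle regulation are treated with compound. Inhibition of growth is then calculated relative to the vehicle-treated reference.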
# [12] = NCI Yeast Anticancer Drug Screen. Data for the cln2 rad14 strain (AID 165);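 further: 0% = growth equal to vehicle treated cultures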; conditions: S. cerevisiae cln2 rad14 strain, stronger effect = higher value
# Outline: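 Strain: cln2 rad14 yeast, altered in cell cycle control and DNA damage repair. Read-out: growth inhibition vs vehicle.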
# [13] = NCI Yeast Anticancer Drug Screen. Data for the bub3 strain (AID 167); conditions: S. cerevisiae bub3 mutant strain, stronger effect = higher value
# Outline: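 Mutant yeast screening strain plus compound; vehicle-treated cultures serve as the 0% inhibition reference.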
# [14] = NCI Yeast Anticancer Drug Screen. Data for the wt2 strain (AID 169); conditions: S. cerevisiae wt2 strain growth inhibition, stronger effect = higher value
# Outline: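 Growth of compound-treated yeast is measured and expressed as inhibition relative to vehicle-only controls.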
# [15] = NCI Yeast Anticancer Drug Screen. Data for the mlh1 strain (AID 171);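 further: 0% = growth of vehicle-treated control cultures of the same strain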; conditions: S. cerevisiae mlh1 strain growth inhibition, stronger effect = higher value
# Outline: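 Test agents were incubated with yeast bearing a defined DNA damage repair or cell cycle control alteration; values are growth inhibition normalised to vehicle-treated cultures.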
# [16] = NCI Yeast Anticancer Drug Screen. Data for the wt1 strain (AID 149);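 further: 0% = growth of vehicle-treated wt1 cultures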; conditions: S. cerevisiae wt1 strain (SPY 50644) growth inhibition, stronger effect = higher value
# Outline: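 Each compound is tested on wt1 yeast and the loss of growth versus vehicle gives the inhibition value.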
# [17] = at 5.0 µM (retest, dose inferred, filed as 0.5)
# [18] = at 50.0 µM (retest, dose inferred, filed as 5.0)
structure (smiles),measurement,setting,value
O=C(CCc1ccccc1)ON1C(=S)C(c2ccccc2)(c2ccccc2)N=C1Sc1ccccc1,growth inhibition,[1]; at 33.0 µM,49%
same,growth inhibition,[1]; at 100.0 µM,56%
same,growth inhibition,[2]; [17],28%
same,growth inhibition,[2]; [18],86% (active)
same,growth inhibition,[2]; at 50.0 µM,88.8% (active)
same,growth inhibition,[3]; at 1.2 µM,21%
same,growth inhibition,[3]; at 3.7 µM,19%
same,growth inhibition,[3]; at 11.0 µM,10%
same,growth inhibition,[3]; at 33.0 µM,21%
same,growth inhibition,[3]; at 100.0 µM,40%
CO[C@@]12[C@H](COC(N)=O)C3=C(C(=O)C(C)=C(N)C3=O)N1C[C@@H]1N[C@@H]12,growth inhibition,[4]; at 1.2 µM,7%
same,growth inhibition,[4]; at 3.7 µM,19%
same,growth inhibition,[4]; at 11.0 µM,55%
same,growth inhibition,[4]; at 33.0 µM,83% (active)
same,growth inhibition,[4]; at 100.0 µM,92% (active)
same,growth inhibition,[5]; at 1.2 µM,-4%
same,growth inhibition,[5]; at 3.7 µM,5%
same,growth inhibition,[5]; at 11.0 µM,25%
same,growth inhibition,[5]; at 33.0 µM,63%
same,growth inhibition,[5]; at 100.0 µM,83% (active)
same,growth inhibition,[6]; at 1.2 µM,-2%
same,growth inhibition,[6]; at 3.7 µM,2%
same,growth inhibition,[6]; at 11.0 µM,11%
same,growth inhibition,[6]; at 33.0 µM,33%
same,growth inhibition,[6]; at 100.0 µM,79% (active)
same,growth inhibition,[7]; at 1.2 µM,1%
same,growth inhibition,[7]; at 3.7 µM,14%
same,growth inhibition,[7]; [17],23%
same,growth inhibition,[7]; at 11.0 µM,38%
same,growth inhibition,[7]; at 33.0 µM,76% (active)
same,growth inhibition,[7]; [18],72% (active)
same,growth inhibition,[7]; at 50.0 µM,65.3%
same,growth inhibition,[7]; at 100.0 µM,91% (active)
same,growth inhibition,[8]; at 1.2 µM,1%
same,growth inhibition,[8]; at 3.7 µM,13%
same,growth inhibition,[8]; [17],25%
same,growth inhibition,[8]; at 11.0 µM,29%
same,growth inhibition,[8]; at 33.0 µM,74% (active)
same,growth inhibition,[8]; [18],80% (active)
same,growth inhibition,[8]; at 50.0 µM,63.9%
same,growth inhibition,[8]; at 100.0 µM,91% (active)
same,growth inhibition,[9]; at 1.2 µM,6%
same,growth inhibition,[9]; at 3.7 µM,17%
same,growth inhibition,[9]; at 11.0 µM,39%
same,growth inhibition,[9]; at 33.0 µM,76% (active)
same,growth inhibition,[9]; at 100.0 µM,89% (active)
same,growth inhibition,[10]; [17],22%
same,growth inhibition,[10]; [18],68%
same,growth inhibition,[10]; at 50.0 µM,50.8%
same,growth inhibition,[11]; at 1.2 µM,-3%
same,growth inhibition,[11]; at 3.7 µM,0%
same,growth inhibition,[11]; at 11.0 µM,7%
same,growth inhibition,[11]; at 33.0 µM,38%
same,growth inhibition,[11]; at 100.0 µM,85% (active)
same,growth inhibition,[12]; [17],7%
same,growth inhibition,[12]; [18],57%
same,growth inhibition,[12]; at 50.0 µM,48.8%
same,growth inhibition,[13]; at 1.2 µM,1%
same,growth inhibition,[13]; at 3.7 µM,3%
same,growth inhibition,[13]; [17],29%
same,growth inhibition,[13]; at 11.0 µM,7%
same,growth inhibition,[13]; at 33.0 µM,26%
same,growth inhibition,[13]; [18],49%
same,growth inhibition,[13]; at 50.0 µM,25.4%
same,growth inhibition,[13]; at 100.0 µM,67%
same,growth inhibition,[14]; at 1.2 µM,-1%
same,growth inhibition,[14]; at 3.7 µM,4%
same,growth inhibition,[14]; at 11.0 µM,15%
same,growth inhibition,[14]; at 33.0 µM,51%
same,growth inhibition,[14]; at 100.0 µM,86% (active)
same,growth inhibition,[15]; at 1.2 µM,1%
same,growth inhibition,[15]; at 3.7 µM,7%
same,growth inhibition,[15]; at 11.0 µM,21%
same,growth inhibition,[15]; at 33.0 µM,55%
same,growth inhibition,[15]; at 100.0 µM,84% (active)
same,growth inhibition,[1]; at 1.2 µM,3%
same,growth inhibition,[1]; at 3.7 µM,11%
same,growth inhibition,[1]; at 11.0 µM,36%
same,growth inhibition,[1]; at 33.0 µM,71% (active)
same,growth inhibition,[1]; at 100.0 µM,90% (active)
same,growth inhibition,[2]; [17],72% (active)
same,growth inhibition,[2]; [18],92% (active)
same,growth inhibition,[2]; at 50.0 µM,71.7% (active)
same,growth inhibition,[3]; at 1.2 µM,20%
same,growth inhibition,[3]; at 3.7 µM,60%
same,growth inhibition,[3]; at 11.0 µM,84% (active)
same,growth inhibition,[3]; at 33.0 µM,93% (active)
same,growth inhibition,[3]; at 100.0 µM,94% (active)
Cc1ccc(CNc2ccc(Br)cc2)cc1,growth inhibition,[16]; at 1.2 µM,-29%
same,growth inhibition,[16]; at 3.7 µM,-28%
same,growth inhibition,[16]; at 11.0 µM,-27%
same,growth inhibition,[16]; at 33.0 µM,24%
same,growth inhibition,[16]; at 100.0 µM,82% (active)
same,growth inhibition,[5]; at 1.2 µM,-10%
same,growth inhibition,[5]; at 3.7 µM,-11%
same,growth inhibition,[5]; at 11.0 µM,-4%
same,growth inhibition,[5]; at 33.0 µM,14%
same,growth inhibition,[5]; at 100.0 µM,64%
same,growth inhibition,[6]; at 1.2 µM,16%
same,growth inhibition,[6]; at 3.7 µM,12%
same,growth inhibition,[6]; at 11.0 µM,27%
same,growth inhibition,[6]; at 33.0 µM,69%
same,growth inhibition,[6]; at 100.0 µM,92% (active)
same,growth inhibition,[7]; at 1.2 µM,17%
same,growth inhibition,[7]; at 3.7 µM,6%
same,growth inhibition,[7]; [17],61%
same,growth inhibition,[7]; at 11.0 µM,16%
same,growth inhibition,[7]; at 33.0 µM,67%
same,growth inhibition,[7]; [18],89% (active)
same,growth inhibition,[7]; at 50.0 µM,62.8%
same,growth inhibition,[7]; at 100.0 µM,82% (active)
same,growth inhibition,[8]; at 1.2 µM,1%
same,growth inhibition,[8]; at 3.7 µM,2%
same,growth inhibition,[8]; [17],63%
same,growth inhibition,[8]; at 11.0 µM,17%
same,growth inhibition,[8]; at 33.0 µM,66%
same,growth inhibition,[8]; [18],90% (active)
same,growth inhibition,[8]; at 50.0 µM,76.7% (active)
same,growth inhibition,[8]; at 100.0 µM,93% (active)
same,growth inhibition,[9]; at 1.2 µM,-17%
same,growth inhibition,[9]; at 3.7 µM,-18%
same,growth inhibition,[9]; at 11.0 µM,-2%
same,growth inhibition,[9]; at 33.0 µM,71% (active)
same,growth inhibition,[9]; at 100.0 µM,92% (active)
same,growth inhibition,[10]; [17],-19%
same,growth inhibition,[10]; [18],94% (active)
same,growth inhibition,[11]; at 1.2 µM,-9%
same,growth inhibition,[11]; at 3.7 µM,11%
same,growth inhibition,[11]; at 11.0 µM,6%
same,growth inhibition,[11]; at 33.0 µM,34%
same,growth inhibition,[11]; at 100.0 µM,81% (active)
same,growth inhibition,[12]; [17],61%
same,growth inhibition,[12]; [18],97% (active)
same,growth inhibition,[13]; at 1.2 µM,-7%
same,growth inhibition,[13]; at 3.7 µM,11%
same,growth inhibition,[13]; [17],32%
same,growth inhibition,[13]; at 11.0 µM,26%
same,growth inhibition,[13]; at 33.0 µM,63%
same,growth inhibition,[13]; [18],94% (active)
same,growth inhibition,[13]; at 100.0 µM,91% (active)
same,growth inhibition,[14]; at 1.2 µM,-31%
same,growth inhibition,[14]; at 3.7 µM,-30%
same,growth inhibition,[14]; at 11.0 µM,-13%
same,growth inhibition,[14]; at 33.0 µM,35%
same,growth inhibition,[14]; at 100.0 µM,87% (active)
same,growth inhibition,[15]; at 1.2 µM,-32%
same,growth inhibition,[15]; at 3.7 µM,-31%
same,growth inhibition,[15]; at 11.0 µM,-21%
same,growth inhibition,[15]; at 33.0 µM,40%
same,growth inhibition,[15]; at 100.0 µM,85% (active)
same,growth inhibition,[1]; at 1.2 µM,-17%
same,growth inhibition,[1]; at 3.7 µM,-17%
same,growth inhibition,[1]; at 11.0 µM,-15%
same,growth inhibition,[1]; at 33.0 µM,34%
same,growth inhibition,[1]; at 100.0 µM,72% (active)
same,growth inhibition,[2]; [17],28%
same,growth inhibition,[2]; [18],77% (active)
same,growth inhibition,[2]; at 50.0 µM,60.2%
same,growth inhibition,[3]; at 1.2 µM,-6%
same,growth inhibition,[3]; at 3.7 µM,-15%
same,growth inhibition,[3]; at 11.0 µM,-7%
same,growth inhibition,[3]; at 33.0 µM,49%
same,growth inhibition,[3]; at 100.0 µM,77% (active)
